Here are results for 30 molecules from the supplement of paper PMC7184167.

Each structure is given as a SMILES string. Counter-ions that a name gives are not always drawn.

The subject of this assay is replication-induced senescent mouse newborn dermal fibroblasts (NBF). Kind of assay: relative cell viability of senescent cells (fraction); higher = less killing of senescent cells. The settings on record: 1 µM; 3 days. As for the experimental part: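 Replication-induced senescent newborn mouse skin fibroblasts (NBFs) in 24-well plates were treated with a Selleck FDA-approved drug library at 1 µM for 3 days.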

Molecule `O=S(=O)(O)CCSSCCS(=O)(=O)O` [Dimesna] gave a relative cell viability of 0.736. The figure for `CC(=O)Oc1ccccc1C(=O)Nc1ncc([N+](=O)[O-])s1` [Nitazoxanide] is 0.698; for `Nc1ccccc1NC(=O)c1ccc(CNC(=O)OCc2cccnc2)cc1` [Entinostat (MS-275)] it is 0.536. As to `Cc1nc(=O)c2cc(CN(C)c3ccc(C(=O)N[C@@H](CCC(=O)O)C(=O)O)s3)ccc2[nH]1` [Raltitrexed], the relative cell viability worked out at 0.916.

Turning to `COC(=O)N[C@H](C(=O)N[C@@H](Cc1ccccc1)[C@@H](O)CN(Cc1ccc(-c2ccccn2)cc1)NC(=O)[C@@H](NC(=O)OC)C(C)(C)C)C(C)(C)C` [Atazanavir Sulfate], the relative cell viability turned out to be 0.988. Molecule `C[C@]12C=CC(=O)N[C@@H]1CC[C@@H]1[C@@H]2CC[C@]2(C)[C@@H](C(=O)Nc3cc(C(F)(F)F)ccc3C(F)(F)F)CC[C@@H]12` [Dutasteride] yielded a relative cell viability of 0.986.

Consider `CCOc1cc2ncc(C#N)c(Nc3ccc(F)c(Cl)c3)c2cc1NC(=O)/C=C/CN(C)C` [Pelitinib (EKB-569)], for which the relative cell viability was found to be 1.01. The molecule `CC(C)CN(C[C@@H](O)[C@H](Cc1ccccc1)NC(=O)O[C@H]1CCOC1)S(=O)(=O)c1ccc(N)cc1` [Amprenavir] had a relative cell viability of 1.06. On to `CCCSc1ccc2[nH]c(NC(=O)OC)nc2c1` [Albendazole], for which the relative cell viability amounted to 1.08. `COC(=O)C1=C(C)NC(C)=C(C(=O)OCC(C)C)C1c1ccccc1[N+](=O)[O-]` (stereo not given) [Nisoldipine]: the relative cell viability stood at 1.12.

As for `CNCc1ccc(-c2[nH]c3cc(F)cc4c3c2CCNC4=O)cc1`, the relative cell viability amounted to 0.0458. `COC(=O)c1ccc2c(C(=Nc3ccc(N(C)C(=O)CN4CCN(C)CC4)cc3)c3ccccc3)c(O)[nH]c2c1` [Nintedanib (BIBF 1120)] came in with a relative cell viability of 1.01. The value for `COc1ccc(-n2nc(C(N)=O)c3c2C(=O)N(c2ccc(N4CCCCC4=O)cc2)CC3)cc1` [Apixaban] was 0.89; that for `CN(C)CCc1c[nH]c2ccc(Cn3cncn3)cc12` [Rizatriptan Benzoate] was 1.09. The value for `Cn1cnc2c(F)c(Nc3ccc(Br)cc3Cl)c(C(=O)NOCCO)cc21` [Selumetinib (AZD6244)] was 0.897. The molecule `C[C@]1(c2nc3c(C(N)=O)cccc3[nH]2)CCCN1` [Veliparib (ABT-888)] registered a relative cell viability of 0.885. The figure for `CCN(CC)CC#CCOC(=O)C(O)(c1ccccc1)C1CCCCC1` (stereo not given) [Oxybutynin] is 0.938.

`NC(=O)N1c2ccccc2CC(=O)c2ccccc21` [Oxcarbazepine] yielded a relative cell viability of 0.905. The value for `C[C@@H]1C/C=C/C=C/C=C/C=C/[C@H](O[C@@H]2O[C@H](C)[C@@H](O)[C@H](N)[C@@H]2O)C[C@@H]2O[C@](O)(C[C@@H](O)C[C@H]3O[C@@H]3/C=C/C(=O)O1)C[C@H](O)[C@H]2C(=O)O` [Natamycin] was 0.0794. The figure for `NC(=O)c1ncn([C@@H]2O[C@H](CO)[C@@H](O)[C@H]2O)c1N` [AICAR (Acadesine)] is 1.02.

Regarding `C#C[C@]1(O)CC[C@H]2[C@@H]3CCc4cc(O)ccc4[C@H]3CC[C@@]21C` [Ethinyl Estradiol], the relative cell viability is 0.86. Regarding `NS(=O)(=O)c1cc2c(cc1Cl)NC(C(Cl)Cl)NS2(=O)=O` (stereo not given) [Trichlormethiazide], the relative cell viability stood at 0.981.

In turn, `C[C@]12CCC(=O)C=C1CC[C@@H]1[C@@H]2[C@@H](O)C[C@@]2(C)[C@H]1CC[C@]2(O)C(=O)CO` [Hydrocortisone] returned a relative cell viability of 0.786. Take `COC(=O)[C@@H]1CC2=CC(=O)CC[C@]2(C)[C@@]23O[C@@H]2C[C@@]2(C)[C@@H](CC[C@@]24CCC(=O)O4)[C@H]13` [Eplerenone]: the relative cell viability turned out to be 0.925. The value for `C[C@]12C=CC(=O)C=C1CC[C@@H]1[C@@H]2[C@@H](O)C[C@@]2(C)[C@H]1CC[C@]2(O)C(=O)CO` [Prednisolone] was 1.01; that for `C[C@H](CCC(=O)O)[C@H]1CC[C@H]2[C@@H]3[C@@H](O)C[C@@H]4C[C@H](O)CC[C@]4(C)[C@H]3CC[C@]12C` [Ursodiol] was 0.448. The value for `CNC(=C[N+](=O)[O-])NCCSCc1ccc(CN(C)C)o1` [Ranitidine Hydrochloride] was 1.1; that for `Cc1ccccc1N1C(=O)c2cc(S(N)(=O)=O)c(Cl)cc2NC1C` (stereo not given) [Metolazone] was 0.962. For the molecule `CCCc1nn(C)c2c(=O)[nH]c(-c3cc(S(=O)(=O)N4CCN(C)CC4)ccc3OCC)nc12` [Sildenafil Citrate], the relative cell viability amounted to 0.891. `Nc1ncnc2c1ncn2[C@@H]1O[C@H](CO)[C@@H](O)[C@@H]1O` [Vidarabine] yielded a relative cell viability of 0.744.
